Results from the supplement of paper PMC8728848.
About 410 targets per protein were measured; listed, in parts, are those with the strongest signals and a random draw of the rest.

Legend:
Assay in all cases: glycan array binding signal (z-score within array); higher = stronger binding
Settings in all cases: glycan notation: IUPAC condensed, linker removed
[1] = target: Fuc(a1-2)Gal(b1-3)GalNAc(a1-3)[Fuc(a1-2)]Gal(b1-4)Glc
Outline: (§1)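 Negative Z-scores can be read as non-binding. The Z-score is calculated within each array and then averaged across arrays of one protein sequence at different concentrations or buffers and across linkers. Arrays, 3228 in all, were curated from the Consortium for Functional Glycomics database and kept only where the protein sequence was available.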

[2] = target: Fuc(a1-2)Gal(b1-3)GlcNAc(b1-3)[Fuc(a1-2)Gal(b1-3)GlcNAc(b1-6)]GalNAc
Outline: as §1

[3] = target: Fuc(a1-2)Gal(b1-4)Fuc(a1-3)]GlcNAc(b1-2)Man(a1-3)[Fuc(a1-2)Gal(b1-4)[Fuc(a1-3)]GlcNAc(b1-2)Man(a1-6)]Man(b1-4)GlcNAc(b1-4)GlcNAc
Outline: as §1

[4] = target: Fuc(a1-2)Gal(b1-4)GlcNAc(b1-2)Man(a1-3)[Fuc(a1-2)Gal(b1-4)GlcNAc(b1-2)Man(a1-6)]Man(b1-4)GlcNAc(b1-4)GlcNAc
Outline: as §1

[5] = target: Fuc(a1-2)Gal(b1-4)GlcNAc(b1-2)Man(a1-3)[Fuc(a1-2)Gal(b1-4)GlcNAc(b1-2)Man(a1-6)]Man(b1-4)GlcNAc(b1-4)[Fuc(a1-6)]GlcNAc
Outline: as §1

[6] = target: Fuc(a1-2)Gal(b1-4)GlcNAc(b1-3)Gal(b1-4)GlcNAc(b1-2)Man(a1-3)[Fuc(a1-2)Gal(b1-4)GlcNAc(b1-3)Gal(b1-4)GlcNAc(b1-2)Man(a1-6)]Man(b1-4)GlcNAc(b1-4)GlcNAc
Outline: as §1

[7] = target: Fuc(a1-2)Gal(b1-4)GlcNAc(b1-6)GalNAc
Outline: as §1

[8] = target: Fuc(a1-2)[Gal(a1-4)]Gal(b1-4)GlcNAc
Outline: as §1

[9] = target: Fuc(a1-2)[GalNAc(a1-3)]Gal(b1-3)GlcNAc
Outline: as §1

[10] = target: Fuc(a1-2)[GalNAc(a1-3)]Gal(b1-4)[Fuc(a1-3)]GlcNAc
Outline: as §1

[11] = target: Fuc(a1-2)[GalNAc(a1-4)]Gal(b1-4)GlcNAc
Outline: as §1

[12] = target: Fuc(b1-3)GlcNAc
Outline: as §1

[13] = target: Gal(a1-3)Gal(b1-3)GlcNAc(b1-3)GalNAc
Outline: as §1

[14] = target: Gal(a1-3)Gal(b1-4)Glc
Outline: as §1

[15] = target: Gal(a1-3)GalNAc
Outline: as §1

[16] = target: Gal(b1-3)GalNAc(b1-3)Gal
Outline: as §1

[17] = target: Gal(b1-3)[Fuc(a1-4)]GlcNAc(b1-6)GalNAc
Outline: as §1

[18] = target: Gal(b1-3)[GlcNAc(b1-6)]GalNAc
Outline: as §1

[19] = target: Gal(b1-4)GlcNAc
Outline: as §1

[20] = target: Gal(b1-4)GlcNAc(b1-2)Man(a1-3)[Gal(b1-4)GlcNAc(b1-2)Man(a1-6)][Gal(b1-4)GlcNAc(b1-4)]Man(b1-4)GlcNAc(b1-4)[Fuc(a1-6)]GlcNAc
Outline: as §1

[21] = target: Gal(b1-4)GlcNAc(b1-3)Gal(b1-4)GlcNAc(b1-3)Gal(b1-4)GlcNAc(b1-2)Man(a1-3)[Gal(b1-4)GlcNAc(b1-3)Gal(b1-4)GlcNAc(b1-3)Gal(b1-4)GlcNAc(b1-2)Man(a1-6)]Man(b1-4)GlcNAc(b1-4)[Fuc(a1-6)]GlcNAc
Outline: as §1

[22] = target: Gal(b1-4)GlcNAc(b1-3)Gal(b1-4)GlcNAc(b1-3)Gal(b1-4)GlcNAc(b1-3)Gal(b1-4)GlcNAc(b1-2)Man(a1-3)[Gal(b1-4)GlcNAc(b1-3)Gal(b1-4)GlcNAc(b1-3)Gal(b1-4)GlcNAc(b1-3)Gal(b1-4)GlcNAc(b1-2)Man(a1-6)]Man(b1-4)GlcNAc(b1-4)GlcNAc
Outline: as §1

[23] = target: Gal(b1-4)GlcNAc(b1-3)Gal(b1-4)GlcNAc(b1-3)Gal(b1-4)GlcNAc(b1-3)Gal(b1-4)GlcNAc(b1-2)Man(a1-3)[Gal(b1-4)GlcNAc(b1-3)Gal(b1-4)GlcNAc(b1-3)Gal(b1-4)GlcNAc(b1-3)Gal(b1-4)GlcNAc(b1-2)Man(a1-6)]Man(b1-4)GlcNAc(b1-4)[Fuc(a1-6)]GlcNAc
Outline: as §1

[24] = target: Gal(b1-4)GlcNAc(b1-3)Gal(b1-4)GlcNAc(b1-3)Gal(b1-4)GlcNAc(b1-3)Gal(b1-4)GlcNAc(b1-2)[Gal(b1-4)GlcNAc(b1-3)Gal(b1-4)GlcNAc(b1-3)Gal(b1-4)GlcNAc(b1-3)Gal(b1-4)GlcNAc(b1-6)]Man(a1-6)[Gal(b1-4)GlcNAc(b1-3)Gal(b1-4)GlcNAc(b1-3)Gal(b1-4)GlcNAc(b1-3)Gal(b1-4)GlcNAc(b1-2)Man(a1-3)]Man(b1-4)GlcNAc(b1-4)[Fuc(a1-6)]GlcNAc
Outline: as §1

[25] = target: Gal(b1-4)GlcNAc(b1-3)Gal(b1-4)GlcNAc(b1-3)Gal(b1-4)GlcNAc(b1-3)Gal(b1-4)GlcNAc(b1-3)Gal(b1-4)GlcNAc(b1-2)Man(a1-3)[Gal(b1-4)GlcNAc(b1-3)Gal(b1-4)GlcNAc(b1-3)Gal(b1-4)GlcNAc(b1-3)Gal(b1-4)GlcNAc(b1-3)Gal(b1-4)GlcNAc(b1-2)Man(a1-6)]Man(b1-4)GlcNAc(b1-4)GlcNAc
Outline: as §1

B1: DrGal3 (Danio rerio) (protein)
chain: MDLSDALDAPPQQNNQQAGGPVWPGQPANPVWPGQPANPTWPGQPNQPAWPGQPNQQWPGQPGQPTAPGWPGPAPQTGPYGAPGQAPQVLTVPLDFPLQNGAYNKMLITINGEVKPNAKQFTVNLRRGNDIAFHINPRFSEGGKPVIVRNSMIGNNWGREERELPSFPFVPGKPFEMKILITDTEYKVAVNKSHLLEFKHRVFELNQITGLSIYNDVTLSTVNVETLQ
glycan array binding signal (z-score) [1]: -0.254 | glycan array binding signal (z-score) [2]: -0.164 | glycan array binding signal (z-score) [3]: -0.125 | glycan array binding signal (z-score) [4]: -0.218 | glycan array binding signal (z-score) [5]: -0.209 | glycan array binding signal (z-score) [6]: 1.52 | glycan array binding signal (z-score) [7]: -0.25 | glycan array binding signal (z-score) [8]: -0.087 | glycan array binding signal (z-score) [9]: -0.212 | glycan array binding signal (z-score) [10]: -0.206 | glycan array binding signal (z-score) [11]: -0.233 | glycan array binding signal (z-score) [12]: -0.277 | glycan array binding signal (z-score) [13]: -0.287 | glycan array binding signal (z-score) [14]: -0.233 | glycan array binding signal (z-score) [15]: -0.007 | glycan array binding signal (z-score) [16]: -0.183 | glycan array binding signal (z-score) [17]: -0.208 | glycan array binding signal (z-score) [18]: -0.231 | glycan array binding signal (z-score) [19]: -0.237 | glycan array binding signal (z-score) [20]: -0.247 | glycan array binding signal (z-score) [21]: 4.37 | glycan array binding signal (z-score) [22]: 4.2 | glycan array binding signal (z-score) [23]: 5.59 | glycan array binding signal (z-score) [24]: 4.6 | glycan array binding signal (z-score) [25]: 6.65
